TLR9-MyD88 block: inhibitors of human TLR9-MyD88 binding; Q9NR96+Q99836; inhibition, % at 4.98 µM; AID 504734; CHO BLA complementation TLR9-MyD88, CCF4 FRET ratio; 340,000 tested, 0.21% active;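 active = inhibition above the mean over all tested compounds plus 3 SD, cut at about 21% in these data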;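 also: 0% = DMSO only wells and 100% = clavulanate BLA inhibitor control wells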
NOD2 RIPK2 PPI: NOD2-RIPK2 protein interaction inhibition | O43353 | CHO BLA complementation NOD2-RIPK2, CCF4 ratio | inhibition, % at 4.98 µM | 360,000 tested, 0.38% active; in the data active = inhibition above about 21%;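 also: 0% = vehicle only and 100% = reference blocker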
NTR1 agonist: activates human neurotensin receptor 1. activation, % at 20 µM. NTR1-U2OS beta-arrestin-GFP spot imaging, agonist mode. 330,000 tested, 0.17% active. P30989;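 active = activation at or above 40% of the spot to cytoplasm intensity ratio, with at least 20 cells analyzed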;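 also: 0% = DMSO without peptide and 100% = 100 nM NTR1 peptide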
Beta2AR agonist: activates human beta-2 adrenergic receptor causing internalization; P07550; Am2.2-beta2AR cells, FAP receptor internalization, flow cytometry; response, % (no concentration beside the values); 340,000 tested, 0.43% active; AID 504454;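 active = response above a set limit, near 3 SD of response in nonfluorescent compounds, cut at about 42% in these data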
TLR4 MyD88 comp: inhibitors of human TLR4-MyD88 binding; O00206+Q99836; HeLa CL3-4 TLR4/MyD88 BLA complementation, FRET ratio; inhibition, % at 8.4 µM; 200,000 tested, 0.18% active; AID 861; in the data active = inhibition above about 25%;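 also: 0% = vehicle and 100% = reference inhibitor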
Bfl-1 A1 inh: inhibitors of the anti-apoptotic protein A1, read as caspase activation. 330,000 tested, 0.066% active. AID 2462. MEF A1-2A-BIM cells, Caspase-Glo 3/7 luminescence, 3 h; percent of clofoctol response, vehicle zero. caspase activation, % (no concentration beside the values);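 active = over half of replicate activation scores above 10%, or exactly half above 10 with the replicate mean above 10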
TLR4 MyD88 cnf: TLR4-MyD88 interaction inhibition confirmed | shares compounds with TLR4 MyD88 comp | HeLa CL3-4 BLA complementation, CCF4 FRET ratio | inhibition, % at 8.4 µM | 350 tested, 50% active | AID 941;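 active = mean inhibition across three repeat runs above about 25% carried over from the earlier screen, limit read from the data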;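 also: plate controls were DMSO only for no effect and clavulanic acid blocking BLA at full dose for full effect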
BLA inhibitor ct: beta-lactamase inhibition flagged in TLR4-MyD88 counter-screen. shares compounds with TLR4 MyD88 comp. inhibition, % at 8.4 µM. 350 tested, 63% active. AID 1237. HeLa BLA reporter, CCF4 FRET ratio;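 active = mean inhibition over three repeats above about 26% taken from the earlier screen, limit read from the data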;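 also: HeLa cells stably expressing beta-lactamase reporter as counterscreen for TLR4-MyD88 inhibitors; 0% = DMSO and 100% = clavulanic acid full inhibition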
* hit, by the source's call; x = no result given. Compounds with a hit are over-represented: about 0.97% of the library has one in this group of screens.

SMILES | TLR9-MyD88 block | NOD2 RIPK2 PPI | NTR1 agonist | Beta2AR agonist | TLR4 MyD88 comp | Bfl-1 A1 inh | others
CC(=O)Oc1ccc2c(c1)Oc1cc(OC(C)=O)ccc1C21OC(=O)c2ccccc21 | 71* | 76* | -5 | -30 | 63* | -1 | TLR4 MyD88 cnf=70*;BLA inhibitor ct=93*
COc1ccccc1NC(=O)c1nc(S(=O)(=O)Cc2ccccc2)ncc1Cl | 12 | 14 | 11 | 11 | x | 0
COc1ccc(C=C(C(=O)c2ccccc2)C(=O)c2ccccc2)cc1 | x | -8 | x | x | x | x
COc1ccc(C2Nc3ccc4ccccc4c3-c3c2c(=O)oc2ccccc32)cc1 (stereo not given) | 6 | -10 | 3 | 23 | -11 | 8.7*
Brc1ccc(C2=CC(c3cccs3)n3ncnc3N2)cc1 (stereo not given) | 13 | 14 | 13 | -4 | 2 | 2
O=S(=O)(Nc1cc(Sc2cccc3cccnc23)c(O)c2ccccc12)c1ccc(F)cc1 | x | x | x | x | 29* | 0 | TLR4 MyD88 cnf=25*;BLA inhibitor ct=32*
c1ccc2c(c1)ccc1ccccc12 | -10 | -11 | -1 | -2 | x | x
O=C(Sc1cccc2cccnc12)c1ccc(F)cc1 | x | x | 6 | x | 29* | x | TLR4 MyD88 cnf=26*;BLA inhibitor ct=40*
COCCn1c(-c2ccc(-c3ccc([N+](=O)[O-])cc3Br)o2)nc2c1c(=O)[nH]c(=O)n2CC(C)C | -2 | 15 | 28 | -14 | 44* | 0 | TLR4 MyD88 cnf=30*;BLA inhibitor ct=59*
Fc1ccc(Br)cc1C1C=C(c2cccnc2)Nc2ncnn21 (stereo not given) | 24* | 49* | x | -19 | -6 | 0
CC1(C)CC(=O)C(C(C2=C(O)CC(C)(C)CC2=O)c2cccc(O)c2)C(=O)C1 (stereo not given) | 0 | 4 | 2 | 11 | -3 | 1
Cn1cc(C(=O)c2ccc(Cl)cc2Cl)cc1C(=O)N/N=C(\N)COc1ccc(Cl)cc1 | 2 | -2 | 0 | 90* | x | 0
CCCCC(=O)Nc1ccc2c(c1)nc(CCN1CCN(c3ccccn3)CC1)n2C | -7 | 1 | -1 | -1 | x | 1
Cc1c(N2C(=O)/C(=C\C3CC=CCC3)SC2=S)c(=O)n(-c2ccccc2)n1C (stereo not given) | 3 | 1 | 8 | 11 | 25* | 1 | TLR4 MyD88 cnf=9;BLA inhibitor ct=-16
CCOc1cc(N(CC)CC)ccc1/C=C(/C#N)c1nc2ccccc2[nH]1 | 9 | 8 | -4 | -214 | 13 | 1
Nc1cc(-c2ccccc2)nn1Cc1ccc(Cl)cc1 | -11 | 2 | 4 | -1 | 28* | 1 | TLR4 MyD88 cnf=3;BLA inhibitor ct=2
COc1ccccc1NC(=O)N1CCCC1C(=O)NCC1CCCO1 (stereo not given) | -9 | 0 | 2 | 2 | 8 | 0
Cc1cccc2nc(CSc3ccccc3N)cn12 | -8 | -4 | 2 | 8 | -9 | -2
CC1(C)CC(=O)C(C(C2=C(O)CC(C)(C)CC2=O)c2cccs2)C(=O)C1 (stereo not given) | -1 | -1 | 10 | 68* | 25* | 0 | TLR4 MyD88 cnf=2;BLA inhibitor ct=-11
Nc1nn2cc(-c3ccccc3)nc2c2ccccc12 | 8 | 4 | 10 | -3 | -1 | -9
Oc1ccc(/C=N/NC(=S)Nc2cccnc2)c(O)c1O | -13 | 8 | x | 67* | x | x
O=C(CC1C(=O)NCCN1Cc1ccc(F)cc1Cl)NC1CCCCCCC1 (stereo not given) | 2 | 1 | 2 | 5 | x | 0
CN1CCN(C(=O)c2cc3nc(-c4ccc(Cl)cc4)cc(C(F)(F)F)n3n2)CC1 | 9 | 0 | 0 | -25 | 4 | 0
CCN(CC)S(=O)(=O)c1cccc(NC(=O)Nc2cccc(C(F)(F)F)c2)c1 | 0 | 0 | 41* | 17 | 4 | 0
NC(=O)c1sc2nc(-c3ccccc3)ccc2c1N | 5 | -4 | 0 | -10 | x | -1
SMILES | TLR9-MyD88 block | NOD2 RIPK2 PPI | NTR1 agonist | Beta2AR agonist | TLR4 MyD88 comp | Bfl-1 A1 inh | others
CC(=O)C1CCC2C3CCC4=CC(=O)CCC4(C)C3(Br)C(=O)CC12C (stereo not given) | -5 | -1 | x | 56* | x | x
COC(=O)c1ccc(-n2c(C)cc(C(=O)CCl)c2C)cc1 | -2 | 3 | 4 | 29 | 25* | 1 | TLR4 MyD88 cnf=20;BLA inhibitor ct=-6
CC(C)(C)c1cnnn1-c1ccc(C=O)cc1 | -4 | -10 | 2 | -6 | -1 | 0
COc1cccc(CC(=O)Nc2nccs2)c1 | -2 | 1 | 1 | -7 | 26* | 0 | TLR4 MyD88 cnf=-6;BLA inhibitor ct=6
Cc1nn(-c2ccc([N+](=O)[O-])cc2)c2c1C(c1cccc(Br)c1)N1C(=N2)C(=O)Nc2ccccc21 (stereo not given) | -4 | -5 | 5 | -2 | 0 | 0
Fc1cccc(-c2nnn3c2nc(Cl)c2ccccc23)c1 | 2 | -11 | x | 29 | 35* | x | TLR4 MyD88 cnf=58*;BLA inhibitor ct=41*
Cc1cc(C)n(-c2nc(-n3nc(C)cc3C)c3c4c(sc3n2)COC(C)(C)C4)n1 | x | x | 3 | x | 0 | 2
Cc1cc(S(=O)(=O)N2CCCC2)ccc1OCC(=O)NC1CCCC1 | 4 | 0 | 1 | -1 | 0 | 0
COc1ccc(NCc2nnc(SCC(=O)Nc3cc(C(F)(F)F)ccc3Cl)o2)cc1 | -10 | 2 | 0 | 30 | 3 | 1
COc1ccc(-c2c3c(nc4sc(C(=O)Nc5ccccc5)c(N)c24)CCC3)cc1 | 9 | 8 | 3 | 1 | 25* | -1 | TLR4 MyD88 cnf=36*;BLA inhibitor ct=58*
Cc1ccc(S(=O)(=O)Nc2cc(C(F)(F)F)ccc2N2CCOCC2)cc1C | 6 | -7 | 12 | 5 | 70* | 1 | TLR4 MyD88 cnf=-1;BLA inhibitor ct=1
COC(=O)c1ccc(-c2csc(NC(=O)c3ccc(S(=O)(=O)N4CCc5ccccc5C4)cc3)n2)cc1 | 3 | -4 | -2 | 1 | 4 | 0
CC(OC(=O)CN1C(=O)NC2(CCCC2)C1=O)C(=O)Nc1cccc(Cl)c1Cl (stereo not given) | 5 | 4 | 1 | 1 | x | 0
COc1nc(C)ccc1-c1noc(-c2cccs2)n1 | x | -14 | 1 | -9 | x | -9
O=C(c1cccc(C(=O)N2CCN(Cc3ccccc3)CC2)c1)N1CCN(Cc2ccccc2)CC1 | -5 | -7 | 3 | -6 | 8 | 0
COc1ccc(OC)c(C=Nc2ccccc2-c2nc3ccccc3[nH]2)c1 | 6 | 4 | 3 | -5 | 5 | 0
COC(=O)c1cnn(-c2nc(OC)cc(OC)n2)c1C | -6 | 0 | 0 | -1 | -19 | -1

High-throughput results deposited in PubChem BioAssay by several laboratories.
